Laboratory results reported in the supplement of paper PMC4466236.
Whole data set: some 33,000 sequences, median “E-score (dimensionless, -0.5 to 0.5)” near -0.058, cut for the highest 2% near 0.35. This is one part of a sample in which the highest values are shown more often than they occur.

Each sequence was assayed on MvaT (assay: PBM 8-mer E-score (mean of HK and ME arrays) (E-score (dimensionless, -0.5 to 0.5)); higher = stronger relative binding preference).
How it was run: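 Reported values are rank-based E-scores, taken as the mean of two universal arrays and parsed with a custom script. Each 8-mer score falls between -0.5 and 0.5. The arrays, ME and HK, were double-stranded 60-mers with a constant 25-mer primer region and a variable 35-mer region covering all 8-mers. They were probed, by an earlier protocol, with full-length P. aeruginosa MvaT carrying an N-terminal glutathione S-transferase fusion.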
For AGAAATCA, the “PBM 8-mer E-score” value was -0.0327. In the case of ATAACTAT, the “PBM 8-mer E-score” value is reported as 0.388. In the case of CCATTAAA, the “PBM 8-mer E-score” value is reported as 0.329. CACATAAG was tested, and the “PBM 8-mer E-score” value was 0.122. For AATTAACA, the “PBM 8-mer E-score” value was 0.333. With AATGGGAT the “PBM 8-mer E-score” value was 0.138. For AAAGCTGG, the “PBM 8-mer E-score” value was -0.0254. AATAAAGA was tested, and the “PBM 8-mer E-score” value was 0.344. For TACAAATA, the “PBM 8-mer E-score” value was 0.355. In the case of GACTAGTC, the “PBM 8-mer E-score” value is reported as -0.0899. AACATTAA was tested, and the “PBM 8-mer E-score” value was 0.397. AAGTATTA was tested, and the “PBM 8-mer E-score” value was 0.388. With ACTTTTAC the “PBM 8-mer E-score” value was 0.211. ATGAATAA was tested, and the “PBM 8-mer E-score” value was 0.368. With AATCTCGA the “PBM 8-mer E-score” value was 0.179. With AGCCTATA the “PBM 8-mer E-score” value was 0.179. CCAAATCC was tested, and the “PBM 8-mer E-score” value was -0.193. With GAGAGGCC the “PBM 8-mer E-score” value was -0.32. In the case of ATAACTGA, the “PBM 8-mer E-score” value is reported as 0.246. In the case of CTAATTGA, the “PBM 8-mer E-score” value is reported as 0.11. AAATAATC was tested, and the “PBM 8-mer E-score” value was 0.301. In the case of ATAACTGC, the “PBM 8-mer E-score” value is reported as 0.286. AAATATCA was tested, and the “PBM 8-mer E-score” value was 0.304. With AGATAAAA the “PBM 8-mer E-score” value was 0.178. In the case of GGTATAAC, the “PBM 8-mer E-score” value is reported as 0.226. With AATGATTC the “PBM 8-mer E-score” value was 0.144. ATTGGAGC was tested, and the “PBM 8-mer E-score” value was -0.00417. For CGGTTTCC, the “PBM 8-mer E-score” value was -0.194. CGTTCAAG was tested, and the “PBM 8-mer E-score” value was -0.0745. With AACTTTAT the “PBM 8-mer E-score” value was 0.357. In the case of CAGCACAA, the “PBM 8-mer E-score” value is reported as -0.0547. ATTTAATA was tested, and the “PBM 8-mer E-score” value was 0.411. With GATATAGA the “PBM 8-mer E-score” value was 0.206. CGCACACG was tested, and the “PBM 8-mer E-score” value was -0.149. With CGACTCAA the “PBM 8-mer E-score” value was -0.0083. For AATTAACC, the “PBM 8-mer E-score” value was 0.262. In the case of CTAATAAC, the “PBM 8-mer E-score” value is reported as 0.326. With CATAATAA the “PBM 8-mer E-score” value was 0.334. CACGCCAG was tested, and the “PBM 8-mer E-score” value was -0.233. GTTGCAAC was tested, and the “PBM 8-mer E-score” value was 0.157. With GATAATAA the “PBM 8-mer E-score” value was 0.404. AGCGCAAA was tested, and the “PBM 8-mer E-score” value was 0.162. In the case of GCTCGCAA, the “PBM 8-mer E-score” value is reported as -0.107. ATGTCAAC was tested, and the “PBM 8-mer E-score” value was 0.0323. With AAATATTG the “PBM 8-mer E-score” value was 0.306. CGAAATGC was tested, and the “PBM 8-mer E-score” value was -0.0574. For CTAAATAC, the “PBM 8-mer E-score” value was 0.232. In the case of CATATAAG, the “PBM 8-mer E-score” value is reported as 0.35. For CTGTTAAC, the “PBM 8-mer E-score” value was 0.141. For AATAAAGG, the “PBM 8-mer E-score” value was 0.228. With CACTTAAA the “PBM 8-mer E-score” value was 0.0563. With TTAAGAAA the “PBM 8-mer E-score” value was 0.242. In the case of AGGTGACT, the “PBM 8-mer E-score” value is reported as -0.173. With ATAGTAAA the “PBM 8-mer E-score” value was 0.327. For ATTTTCGA, the “PBM 8-mer E-score” value was 0.0907. For AAAGGTCA, the “PBM 8-mer E-score” value was -0.0376. With CTGCATGC the “PBM 8-mer E-score” value was -0.0882. For CTTATTCC, the “PBM 8-mer E-score” value was 0.221. AGAGCGCG was tested, and the “PBM 8-mer E-score” value was -0.146. With AACTTCAG the “PBM 8-mer E-score” value was 0.158. With ACCCGTCG the “PBM 8-mer E-score” value was -0.0362. In the case of CATAATGA, the “PBM 8-mer E-score” value is reported as 0.233. ACATAAAT was tested, and the “PBM 8-mer E-score” value was 0.301. In the case of AATATTGT, the “PBM 8-mer E-score” value is reported as 0.355. AGGATAAG was tested, and the “PBM 8-mer E-score” value was 0.0764. For GAACGGGA, the “PBM 8-mer E-score” value was -0.0641. With AATATGTG the “PBM 8-mer E-score” value was 0.368. ATAATAAG was tested, and the “PBM 8-mer E-score” value was 0.43. In the case of AATGTTTG, the “PBM 8-mer E-score” value is reported as 0.212. With ACTGTGAC the “PBM 8-mer E-score” value was 0.0208. ACCAGGAG was tested, and the “PBM 8-mer E-score” value was -0.239. For AAGTTATG, the “PBM 8-mer E-score” value was 0.349. GCAGGACC was tested, and the “PBM 8-mer E-score” value was -0.179. GGCTTTGA was tested, and the “PBM 8-mer E-score” value was -0.0706. CAAATATA was tested, and the “PBM 8-mer E-score” value was 0.433. In the case of AATAAGTG, the “PBM 8-mer E-score” value is reported as 0.254. With CACAGACG the “PBM 8-mer E-score” value was -0.11. In the case of CTCGGAAG, the “PBM 8-mer E-score” value is reported as -0.0476. With TATATTGA the “PBM 8-mer E-score” value was 0.387. For AAATTACA, the “PBM 8-mer E-score” value was 0.274. CGCACGTA was tested, and the “PBM 8-mer E-score” value was -0.1. For ATAAATAC, the “PBM 8-mer E-score” value was 0.362. In the case of AAGTACTC, the “PBM 8-mer E-score” value is reported as 0.137. For ATTAAAAA, the “PBM 8-mer E-score” value was 0.321. For GCAATCCA, the “PBM 8-mer E-score” value was -0.0685. For ACCCATTA, the “PBM 8-mer E-score” value was 0.241. In the case of CAATATTG, the “PBM 8-mer E-score” value is reported as 0.377. In the case of GCTATTTA, the “PBM 8-mer E-score” value is reported as 0.252. CTTCGAGC was tested, and the “PBM 8-mer E-score” value was -0.301. In the case of ATTATAAT, the “PBM 8-mer E-score” value is reported as 0.468. In the case of AAAGTTCA, the “PBM 8-mer E-score” value is reported as 0.322. ACATCTTC was tested, and the “PBM 8-mer E-score” value was 0.185. ATATTAAA was tested, and the “PBM 8-mer E-score” value was 0.466. For AACTAGTA, the “PBM 8-mer E-score” value was 0.303. With CTAACTAA the “PBM 8-mer E-score” value was 0.286. In the case of CATGGAGC, the “PBM 8-mer E-score” value is reported as -0.21. In the case of AGGAAGAG, the “PBM 8-mer E-score” value is reported as -0.188. For CTTTATAA, the “PBM 8-mer E-score” value was 0.344. AAGTTTAT was tested, and the “PBM 8-mer E-score” value was 0.358.
